Bioassay records (PubChem BioAssay)
T cruzi growth-1: blocks T. cruzi growth in NIH3T3 culture; T. cruzi beta-gal in NIH3T3, GalScreen luminescence, 90 h; inhibition, % at 8.34 µM; AID 624255; 5.9% of 77,000 active;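 active = mean inhibition above about 93%, with at least 55% of replicates each passing it, limit read from the data, passing the limit was not always enough; inconclusive = only one of those two conditions holds; inactive = neither condition holds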
Pf Dd2 inh: P. falciparum Dd2 growth inhibition. 2.3% of 94,000 active. SYBR Green, 72 h; hits give low values. AID 1159554. activity change, % at 10 µM; in the data active = activity change below about -80%; inconclusive = no clear call, values can overlap the other calls
C diff growth: C. difficile growth inhibition. Clostridium difficile clinical isolate growth, OD600, 24 h; hits give low values. growth activity, negative = inhibition, % at 16 µg/mL (by protocol). 0.25% of 86,000 active. AID 1259249;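 active = mean growth activity at or below -80% and every replicate also at or below -80%; inconclusive = mean at or below -80% but some replicate above -80%; inactive = mean growth activity above -80%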
T cruzi growth-2: inhibitors of T. cruzi proliferation | T. cruzi beta-gal in NIH3T3, GalScreen luminescence, 90 h | 72% of 5,600 active | inhibition, % at 8.35 µM | shares compounds with T cruzi growth-1;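 active = mean replicate inhibition above about 95% and at least 55% of replicates individually reaching it, limit read from the data; inconclusive = only one of the two criteria is met; inactive = neither criterion is met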
T cruzi growth-3: Trypanosoma cruzi proliferation inhibition | inhibition, % at 2.09 µM | shares compounds with T cruzi growth-1 | T. cruzi beta-gal in NIH3T3, GalScreen luminescence, 90 h | AID 651740 | 21% of 5,600 active;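 active = mean inhibition above about 95%, with at least 55% of replicates also reaching it, limit read from the data; inconclusive = meets just one of the two conditions; inactive = meets neither condition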
3T3 cytotox: kills mouse NIH/3T3 fibroblasts; shares compounds with T cruzi growth-1; NIH/3T3 viability, CellTiter-Glo ATP luminescence, 90 h; cytotoxicity (signal decrease), % at 8.35 µM; 14% of 5,600 active; AID 651742;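 active = mean signal decrease across replicates above about 35% based on untreated-well scatter, with enough replicates individually passing, limit read from the data; inconclusive = no rule stated though some were filed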
NIH3T3 tox 2: kills mouse NIH/3T3 fibroblasts; inhibition, % at 24.9 µM; shares compounds with T cruzi growth-1; NIH/3T3 viability, CellTiter-Glo ATP luminescence, 90 h; 56% of 5,600 active; AID 651744;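 active = mean loss of cell viability signal at or above a set limit, and enough replicates individually reaching it; inconclusive = meets only the mean limit or only the replicate share; inactive = meets neither condition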
A number is an active result; n = inactive; u = inconclusive; x = no result shown; ! = not active in a repeat. Shown are actives, neighbours in structure and some others; about 6.7% of the full set was active somewhere.

SMILES	T cruzi growth-1	Pf Dd2 inh	C diff growth	T cruzi growth-2	T cruzi growth-3	3T3 cytotox	NIH3T3 tox 2
O=C(C1CCC1)N1CC[C@H]2[C@H](CO)Nc3ccc(C4=CCCCC4)cc3[C@H]21	x	n	n	x	x	x	x
CN1C(=O)c2cc(NC(=O)c3cnccn3)ccc2OC[C@@H]2O[C@H](CC(=O)N[C@@H]3CCN(Cc4ccccc4)C3)CC[C@H]21	n	n	n	x	x	x	x
CCCC#Cc1ccc([C@H]2[C@H](CO)N3CCCCN(Cc4ccncc4)C[C@@H]23)cc1	107	n	n	100	n	n	86
COc1ccc(NC(=O)Nc2ccc3c(c2)C(=O)N([C@H](C)CO)C[C@@H](C)[C@@H](CN(C)C(=O)CCC(F)(F)F)OCCCC[C@H](C)O3)cc1	n	n	n	x	x	x	x
O=C(C[C@@H]1C[C@H]2c3cc(NC(=O)NC4CCCC4)ccc3O[C@H]2[C@H](CO)O1)NCc1ccc(-c2ccccc2)cc1	100.4	n	n	104.8	u	n	51.4
C[C@H](CO)N1C[C@H](C)[C@H](CN(C)S(=O)(=O)c2ccc(C#N)cc2)Oc2ncc(C#Cc3cccc(F)c3)cc2C1=O	n	n	n	x	x	x	x
CC(C)NC(=O)N(C)C[C@@H]1Oc2ncc(C#CC3CC3)cc2C(=O)N([C@@H](C)CO)C[C@@H]1C	x	n	n	x	x	x	x
COc1ccc2c3c([nH]c2c1)[C@@H](CO)NCC31CN(C(=O)c2ccccc2)C1	x	n	n	x	x	x	x
C[C@H]1CCCCO[C@@H](CN(C)S(=O)(=O)c2ccc(Cl)cc2)[C@@H](C)CN([C@@H](C)CO)C(=O)c2cc(NS(=O)(=O)c3ccc(Cl)cc3)ccc2O1	n	n	n	x	x	x	x
C[C@@H]1CN([C@@H](C)CO)C(=O)c2cc(NC(=O)Cc3ccccc3)ccc2O[C@@H](C)CCCCO[C@H]1CN(C)C	n	x	n	x	x	x	x
COc1ccccc1-c1ccc2c(c1)[C@H]1[C@H](CCN1S(=O)(=O)c1cn(C)cn1)[C@@H](CO)N2	n	n	n	x	x	x	x
C[C@@H]1CN([C@@H](C)CO)C(=O)c2ccccc2-c2ccccc2CO[C@@H]1CN(C)S(=O)(=O)c1cccs1	115	n	n	n	n	n	u
O=C(CCN1CCCCC1)N[C@H]1CC[C@H](CCNS(=O)(=O)c2ccc(F)cc2)O[C@H]1CO	n	n	n	x	x	x	x
N#C[C@H]1[C@H](c2ccc(-c3cncnc3)cc2)[C@@H](CO)N1C(=O)C1CCC1	n	n	n	x	x	x	x
C[C@H]1CCCCO[C@H](CN(C)C(=O)NC2CCCCC2)[C@@H](C)CN([C@@H](C)CO)C(=O)c2cc(NC(=O)Cc3ccccc3)ccc2O1	n	n	n	x	x	x	x
C[C@@H]1CN([C@@H](C)CO)C(=O)c2cc(NS(=O)(=O)c3ccc(F)cc3)ccc2O[C@@H]1CN(C)Cc1ccc(Cl)c(Cl)c1	100.6	n	n	98.6	n	u	107.2
C[C@H]1CN([C@@H](C)CO)C(=O)c2cccc(NC(=O)CCCCCC(=O)Nc3ccccc3N)c2O[C@H]1CN(C)S(=O)(=O)c1ccc(Cl)cc1	100.6	-89.9	n	106.3	n	n	n
CCCC(=O)Nc1ccc2c(c1)C(=O)N(C)C[C@H](OC)[C@H](C)CN(CC1CCCC1)[C@H](C)CO2	n	n	x	x	x	x	x
O=C(C1CCOCC1)N1CC[C@H]2[C@H](CO)Nc3ccc(-c4cccc(F)c4)cc3[C@H]21	n	n	n	x	x	x	x
COCC(=O)N(C)C[C@H]1Oc2cc(C3=CCCCC3)ccc2S(=O)(=O)N([C@H](C)CO)C[C@@H]1C	n	n	n	x	x	x	x
C[C@@H]1CN([C@@H](C)CO)C(=O)Cc2cc(NC(=O)c3ccncc3)ccc2O[C@@H]1CN(C)Cc1ccc(C(=O)O)cc1	x	n	n	x	x	x	x
CC=Cc1ccc2n(c1=O)C[C@@H]1[C@@H](CO)[C@H](C(=O)NCC3CC3)N(CCC)[C@H]21 (mixture of isomers)	x	n	n	x	x	x	x
Cc1cccc(-c2ccc([C@H]3[C@H]4CN(C(=O)c5ccc6c(c5)OCO6)CCCCN4[C@H]3CO)cc2)c1	116	n	n	105	n	n	106
O=C(C[C@@H]1C[C@@H]2c3cc(NC(=O)NC4CCCC4)ccc3O[C@@H]2[C@H](CO)O1)NCc1ccc2c(c1)OCO2	x	n	n	x	x	x	x
O=C(C[C@H]1CC[C@@H]2[C@H](COC[C@H](O)CN2C(=O)Nc2cccc(Cl)c2)O1)N1CCCCC1	n	n	n	x	x	x	x
SMILES	T cruzi growth-1	Pf Dd2 inh	C diff growth	T cruzi growth-2	T cruzi growth-3	3T3 cytotox	NIH3T3 tox 2
C[C@H](CO)N1C[C@H](C)[C@H](CN(C)Cc2ccncc2)Oc2cc(-c3ccccc3F)ccc2S1(=O)=O	106	n	n	n	n	59	76
CCC(=O)N1CCCCN2[C@@H](CO)[C@@H](c3ccc(-c4ccc(F)cc4)cc3)[C@@H]2C1	107	n	n	n	n	n	70
C[C@@H]1CN([C@@H](C)CO)C(=O)c2cc(N(C)C)ccc2O[C@@H](C)CCCCO[C@@H]1CN(C)S(=O)(=O)c1cccs1	106!	n	n	n	n	n	n
CCNC(=O)C[C@@H]1CC[C@@H]2[C@H](COc3ccc(NC(=O)Cc4ccccc4)cc3C(=O)N2C)O1	n	n	n	x	x	x	x
COc1ccc(-c2ccc3c(c2)[C@@H]2[C@@H](CCN2C(=O)NC(C)C)[C@H](CO)N3C)cc1	n	n	n	x	x	x	x
C[C@H]1CN([C@@H](C)CO)C(=O)c2cc(NC(=O)NC3CCCCC3)ccc2O[C@@H]1CN(C)Cc1ccc(Cl)c(Cl)c1	n	n	n	x	x	x	x
O=C(C[C@@H]1C=C[C@@H](NC(=O)C2CCC2)[C@@H](CO)O1)NCCCN1CCOCC1	n	n	x	x	x	x	x
C[C@@H]1CCCCO[C@H](CN(C)S(=O)(=O)c2ccc(F)cc2)[C@H](C)CN([C@H](C)CO)C(=O)c2cc(NC(=O)Nc3cccc4ccccc34)ccc2O1	101	n	n	104	108	n	n
C[C@H](CO)N1C[C@H](C)[C@@H](CN(C)Cc2ccc3c(c2)OCO3)Oc2ccc(NS(=O)(=O)c3ccc(Cl)cc3)cc2CC1=O	n	n	n	x	x	x	x
CC(C)NC(=O)N1CC[C@@H]2[C@H]1c1cc(-c3ccc(F)cc3)ccc1N(C)[C@@H]2CO	108	n	n	111	n	n	n
C[C@H]1CN([C@@H](C)CO)C(=O)c2cccc(N(C)C)c2O[C@@H]1CN(C)Cc1ccc(Cl)c(Cl)c1	100	n	n	108	n	n	103
O=C(c1cccc(F)c1)N1CC[C@@H]2[C@H]1c1cc(C#Cc3cccc(F)c3)ccc1N[C@@H]2CO	103	n	n	104	n	n	106
